EWS-Fli inh: EWS/Fli transcriptional activity inhibition. A673 NR0B1-luciferase reporter, viability-normalised. inhibition, % at 12.6 µM. 0.67% of 350,000 active. AID 651661;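 active = mean inhibition of at least 50% after viability correction, with every replicate also passing that limit; inconclusive = mean reaches 50% but only one of two replicates passes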;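 note: firefly luciferase signal divided by Alamar Blue viability fluorescence both relative to DMSO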
PAX8 reporter: lowers PAX8-driven luciferase in RMG-I cells | RMG-I TPO-luciferase reporter, SteadyGlo, 24 h | inhibition, % at 12.6 µM | 1.2% of 360,000 active | AID 652154;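 active = mean replicate inhibition at least 60% with every replicate also reaching 60%; inconclusive = only one of the two criteria is met; inactive = mean below 60% and not all replicates reaching 60%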;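 note: luciferase light reporting Pax8 driven TPO promoter activity; plate controls were median of neutral control wells for no effect and mitoxantrone controls for full effect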
TROY NFkB inh: inhibitors of TROY-dependent NF-kB signaling; inhibition, % at 10 µM; 0.98% of 360,000 active; Q293 LMP1-TROYcd NF-kB luciferase reporter, 4 h;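 active = compounds whose plate-normalised and pattern-corrected inhibition of the luciferase reporter signal at the single screening dose is 50% or more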
LMP1 NFkB inh: reduces LMP1-driven NF-kappaB luciferase signal | LMP1-induced NF-kappaB luciferase reporter cells, luminescence | inhibition, % at 12.5 µM | 0.69% of 350,000 active | AID 504558; in the data active = inhibition above about 41%; inconclusive = no clear call, values can overlap the other calls;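 note: 0% = neutral control wells and 100% = reference inhibitor control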
LGR2 antag: Drosophila LGR2 receptor signaling inhibition | HEK293 LGR2, CRE-luciferase, bursicon-stimulated, 4 h | inhibition, % at 9.99 µM | 0.35% of 380,000 active | AID 720647;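 active = drop in luminescence signal, shown as inhibition above about 50% in the replicate tests, limit read from the data, passing the limit was not always enough; inconclusive = probably only some replicates passing the limit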;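 note: agonist challenge used bursicon conditioned medium at about half maximal strength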
TWEAK-Fn14 inh: inhibitors of TWEAK-Fn14 interaction signaling | TWEAK-stimulated Fn14 reporter cells, luciferase luminescence, 8 h | inhibition, % at 10 µM | 2% of 360,000 active | AID 1159606; in the data active = inhibition above about 50%
Active calls of the source: *; ? = inconclusive; . = no result given. Hits are enriched below; roughly 3.1% of the tested compounds scored in any of these assays.

SMILES	EWS-Fli inh	PAX8 reporter	TROY NFkB inh	LMP1 NFkB inh	LGR2 antag	TWEAK-Fn14 inh
O=S(=O)(NC(=S)c1ccccc1)c1ccccc1	-6	17	1	-10	.	-20
CCCc1nc2c(=O)n(C)c(=O)nc-2n(C)n1	45	104*	90*	90*	102*	104*
CCc1ccc(NC(=O)C(C)OC(=O)c2cc(=O)[nH]c3ccc(S(=O)(=O)Nc4ccc(F)cc4)cc23)cc1 (stereo unspecified)	-1	9	23	-6	-14	24
Cc1nc(-c2coc3cc(O)c(C)cc3c2=O)cs1	.	.	34	12	.	65*
CC1Cc2ccccc2N1c1ncnc(N)c1[N+](=O)[O-] (stereo unspecified)	7	-15	68*	76*	64*	93*
CC1(C(=O)NCc2ccccc2)Cc2c(-c3ccccc3)ccnc2O1 (stereo unspecified)	59*	25	-1	.	-6	3
O=C(COC(=O)c1ccco1)Nc1cccc(S(=O)(=O)N2CCOCC2)c1	3	92*	0	-4	-3	-11
CCOc1cccc(NC(=O)/C(C#N)=C\c2cn(CC(=O)O)c3ccccc23)c1	7	-19	2	6	20	7
COc1cccc(C(=O)NCC(=O)OCC(=O)Nc2ncc(Cl)cc2Cl)c1	3	4	-9	-8	2	88*
Cc1ccc(/C=C2/Sc3ccccc3N(CC(=O)NCC3CCCO3)C2=O)cc1 (stereo unspecified)	.	.	-18	11	.	22
COCC#Cc1cnc2c(c1)C(=O)N([C@H](C)CO)C[C@@H](C)[C@@H](CN(C)C(=O)CCN1CCCCC1)O2	-6	.	.	.	-19	.
COC(=O)c1cc(=O)n(Cc2ccc(OC)c(OC)c2)c(=Nc2ccc(F)cc2)s1	3	41	28	10	62*	65*
C[C@H]1CN([C@@H](C)CO)C(=O)Cc2cc(NC(=O)c3ccncc3)ccc2O[C@@H]1CN(C)C(=O)Nc1cccc2ccccc12	9	12	.	.	-7	.
O=C(O)CSCC(=O)N1CCN(c2nc3cc(Cl)ccc3s2)CC1	-3	-1	5	1	-27	62*
CCc1nnc(NC(=O)CSc2nnc(-c3c[nH]c4ccccc34)n2CC)s1	.	.	-6	-11	.	14
COc1ccc(N(Cc2cc3cc(OC)ccc3[nH]c2=O)S(=O)(=O)c2ccc(NC(C)=O)cc2)cc1	.	91*	15	33	-10	24
O=C(O)CSc1nc2sc3c(c2c(=O)n1Cc1ccccc1)CCCCC3	-49	-38	57*	-20	4	51*
C[C@@H]1CCCCO[C@@H](CN(C)Cc2ccc(C(F)(F)F)cc2)[C@@H](C)CN([C@@H](C)CO)C(=O)c2cc(NS(=O)(=O)c3ccc(Cl)cc3)ccc2O1	-9	91*	.	.	4	.
COC(=O)c1ccc(COc2ccccc2/C=N/NS(=O)(=O)c2ccccc2)cc1	19	.	1	4	1	11
C=CC(=O)Nc1cccc(Oc2ccnc3[nH]ccc23)c1	.	.	12	3	.	29
CNC(=O)Nc1ccccc1C(=O)NCc1ccccc1	.	.	-7	7	.	62*
O=C(N/N=C/c1sc(N2CCOCC2)nc1-c1ccccc1)c1cccc(S(=O)(=O)N2CCCC2)c1	20	74*	10	11	.	51*
O=C(Nc1ccccc1)Nc1cccc(C(F)(F)F)c1	-101	-45	-38	-1	-50	0
O=C(O)c1ccccc1-c1ccc(/C=c2\sc3nc4cc(Br)cnc4n3c2=O)o1	.	.	19	-10	.	75*
CC1(C)CC=CC(COC(=O)c2ccccc2C(=O)O)C1 (stereo unspecified)	-6	-35	-30	-10	-47	96*
SMILES	EWS-Fli inh	PAX8 reporter	TROY NFkB inh	LMP1 NFkB inh	LGR2 antag	TWEAK-Fn14 inh
O=C(CCl)Nc1cccc(-c2cnc3ccccc3n2)c1	.	-78	19	-32	.	85*
N#Cc1cccc(-c2csc(C(O)(c3ccccc3)C(F)(F)F)n2)c1 (stereo unspecified)	58*	9	4	.	11	-5
C[C@@H]1CN([C@@H](C)CO)C(=O)Cc2cc(NC(=O)C3CC3)ccc2O[C@H]1CN(C)C(=O)Nc1ccccc1	-2	1	.	.	-3	.
C/C(=N/NC(=O)CNC(=O)c1ccccn1)c1ccccc1	-11	-16	-20	12	-20	-1
CCCCCCn1c2c(c(=N)c3c1CCC3)CCC2	.	.	59*	?	22	28
CN(C)c1ccc(C=c2c3cc([N+](=O)[O-])ccc3n3c2cc(-c2ccccc2)[n+]3C)cc1	56*	114*	43	18	43	76*
COc1ccc(S(=O)(=O)N(C)C[C@@H]2OCc3ccccc3-c3ccccc3C(=O)N([C@H](C)CO)C[C@H]2C)cc1	13	.	.	.	5	.
C[C@H]1CCCCO[C@@H](CN(C)C(=O)Nc2ccc(C(F)(F)F)cc2)[C@@H](C)CN([C@@H](C)CO)C(=O)c2cc(NS(=O)(=O)c3ccc(Cl)cc3)ccc2O1	9	-3	.	.	-9	.
S=C(Nc1ccccc1)N1CCN(C2CCCCC2)CC1	.	-8	60*	-7	.	32
CCC(=O)N1CCC2(CC1)CN(Cc1ccc3c(c1)OCO3)[C@H](CO)c1c2c2ccc(OC)cc2n1C	-13	.	.	.	-18	.
O=C(NCc1ccco1)c1sc(=S)n2c1[nH]c(=O)c1ccccc12	.	.	17	-6	.	7
COc1ccc(S(=O)(=O)Nc2ccc3c(c2)C(=O)N([C@@H](C)CO)C[C@@H](C)[C@H](CN(C)S(=O)(=O)c2ccc(Cl)cc2)OCCCC[C@H](C)O3)cc1	10	29	.	.	12	.
COC(=O)c1[nH]c2c(c1C)C(=O)CC(c1cccc(OC)c1)C2 (stereo unspecified)	60*	82*	7	1	-7	18
CN(C)c1ccc(NC(=S)NCC2CCCO2)cc1 (stereo unspecified)	-26	65*	-49	-2	-11	1
COc1ccc(-c2nsc3c(N4CCCC4)ncnc23)cc1	.	-79	66*	25	.	95*
COC(=O)Cc1ccc(NC(=S)N2CCN(c3cc(Cl)ccc3C)CC2)cc1	11	-6	36	18	8	56*
NC(=S)n1[nH]c(-c2ccc([N+](=O)[O-])cc2)c(N=Nc2ccccc2[N+](=O)[O-])c1=O	-10	-11	3	-2	1	-6
O=C(Cc1ccncc1)N1CC[C@@H]2[C@H]1c1cc(-c3cccc(F)c3)ccc1N[C@@H]2CO	-25	-19	.	.	-16	.
COc1ccc(S(=O)(=O)N(C)C[C@H]2OCCCC[C@@H](C)Oc3ccc(NC(=O)NC(C)C)cc3C(=O)N([C@@H](C)CO)C[C@@H]2C)cc1	-5	-1	.	.	0	.
CCCCCCC(=O)N(O)C1CC(=O)N(Cc2ccccc2)C1=O (stereo unspecified)	.	.	-16	52*	.	-80
O=C(Nc1ccc(Cl)c(Cl)c1)N[C@@H]1CC[C@H](CCn2cc(C3CCCCC3)nn2)O[C@H]1CO	25	113*	.	.	16	.
